# PubChem BioAssay AID743279 (National Center for Advancing Translational Sciences (NCATS), 2014)
# The campaign covered roughly 360,000 compounds. About 17,000 (4.7%) were called active. Inconclusive results (about 5%) are left out. This is one part of a sample in which actives are shown more often than they occur. Cut-off read from the data, not from the text of the source: active = activity change below about -50%; inconclusive = mostly about -30% to -49%; inactive = weaker than that.
# Assay: qHTS for Inhibitors of Inflammasome Signaling: IL-1-beta AlphaLISA Primary Screen
# Conditions: THP-1 LPS/ATP IL-1B secretion, 16 h; at 57.5 µM, hits give low values
# Outline: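 Secreted IL-1B measured by AlphaLISA bead assay after 16 h compound exposure of THP-1 cells; compounds (final up to 57.5 uM) added 1 h before LPS (250 ng/mL) and ATP (1.25 mM) stimulation; lower signal means less secretion.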
# % is set by controls: 0 for no effect and ±100 for the full control effect.
row,SMILES,activity change
1,CCOc1c(Br)cc(/C=C2\C(=O)N(CCC#N)N=C2C)cc1OC,-62.4% (active)
2,O=C(COC(=O)/C=C/c1ccc2c(c1)OCO2)NC1CCS(=O)(=O)C1 (stereo not given),-29.2% (inactive)
3,CCOC(=O)C1=C(C)N(C[C@@H]2CC[C@@H](Cc3ccc(-c4ccccc4)cc3)O2)C(=O)NC1c1ccc([N+](=O)[O-])cc1 (stereo not given in full),-63.7% (active)
4,Cc1ccc(C(NC(=O)C2CCN(CCOc3ccc(Cl)cc3Cl)CC2)c2ccccn2)cc1 (stereo not given),-68.4% (active)
5,O=C(Nc1ccccc1)C1CC(=O)n2c(nc3ccccc32)N1 (stereo not given),-5.02% (inactive)
6,COc1ccc(/C=C/C(=O)OCC(=O)N2CCN(S(=O)(=O)c3ccc(C)cc3C)CC2)cc1OC,1.01% (inactive)
7,CC(=O)c1ccc2c(c1)OCCOCCOc1ccc(C(C)=O)cc1OCCOCCO2,0% (inactive)
8,O=C(OCc1cn([C@H]2C[C@H](c3ccccc3)N(C(=O)c3cccs3)C[C@@H]2O)nn1)c1ccccc1,9.57% (inactive)
9,O=C(c1ccc(CS(=O)(=O)c2ccccc2)o1)N1CCN(c2ccccc2)CC1,41.8% (inactive)
10,COc1ccc(-c2cc(C(=O)N/N=C/c3cccnc3)c3ccccc3n2)c(OC)c1,-5.72% (inactive)
11,CC1(C(=O)NS(=O)(=O)c2cccs2)CCN1C(=O)Cc1ccc(-c2ccccc2)cc1 (stereo not given),5.64% (inactive)
12,O=c1oc2c(CN3CCCCC3)c(O)ccc2c2c1CCCCC2,11% (inactive)
13,COc1ccc2nc(N3C(=O)C(O)=C(C(=O)c4ccco4)C3c3ccco3)sc2c1 (stereo not given),23.2% (inactive)
14,Cc1cccc(CN2CCN(C3CN(Cc4ccccc4)S(=O)(=O)C3)CC2)c1 (stereo not given),5.62% (inactive)
15,CCCN(CC(=O)Nc1ccccc1C)C(=O)c1ccc(OCC(=O)N2CCOCC2)c(OCC)c1,-6.14% (inactive)
16,CCn1c(SCC(=O)Nc2nc(C)cs2)nnc1C(C)NC(=O)c1ccccc1 (stereo not given),-6.67% (inactive)
17,O=C(COC(=O)c1ccc(S(=O)(=O)N2CCCCCC2)cc1)Nc1ccccc1C(F)(F)F,23% (inactive)
18,CCN(CC)C(=O)C1=C(C)N(Cc2ccc(F)cc2)C(=O)C(CC(=O)NC2CCCC2)C1 (stereo not given),3.15% (inactive)
19,COc1cc2ccc(C(C)=O)c(O)c2cc1OC,-10.2% (inactive)
20,Fc1cccc(Cc2c(-c3cccc(Cl)c3)nc3ccc(Br)cn23)c1,88.1% (inactive)
21,CCc1cccc(C)c1N(C(=O)Cn1c(CO)nc2ccccc21)C(C)COC (stereo not given),-5.47% (inactive)
22,CC1(C(=O)Nc2ccc3c(c2)OCCO3)CCN1C(=O)Cc1cc(F)ccc1F (stereo not given),-2.62% (inactive)
23,CCc1cc(C(=O)c2ccc(OC)cc2)c(NC(=O)CN2CCN(C)CC2)s1,-54.3% (active)
24,COC(=O)[C@]12CCCCC=C1N(CCC1=CCCCC1)C(=O)[C@H](CC(=O)N1CCSCC1)C2,-3.86% (inactive)
25,Nc1cc(C(=O)N2CCN(c3ccccc3Cl)CC2)ccc1N1CC2CC(C1)c1cccc(=O)n1C2 (stereo not given),14.2% (inactive)
